Records with an inconclusive call do not appear. Active and inactive are the calls of the source. Unless noted, calls follow the shape of the full dose curve.
How the values were obtained:
[1] = Nuclear factor erythroid 2-related factor 2/antioxidant responsive element (Nrf2/ARE) small molecule agonists: qHTS cell viability counter screen in human keratinocytes (AID 1919968; active = well fitted curve in the direction sought with a large enough effect in the repeat runs; an effect the other way counts as inactive or inconclusive; also: nearly all actives have a fitted effect of over 55% in size)
Procedure, shortened: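 Stably transfected HaCaT (KeratinoSens), 1,500/well. Test agents in DMSO were applied for 23 h, 37 C/5% CO2. CellTiter-Fluor was incubated 1 h before the fluorescence read.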

[2] = molecular target: Gonadotropin-releasing hormone receptor (Homo sapiens) (UniProt P30968); assay: Human gonadotropin-releasing hormone receptor (GnRHR) small molecule agonists, calcium flux assay in GnRHR-HEK293 cells (AID 1920063); also: nearly all actives have a fitted effect of over 35% in size
Sequence of Gonadotropin-releasing hormone receptor (Homo sapiens) (P30968 whole entry, looked up): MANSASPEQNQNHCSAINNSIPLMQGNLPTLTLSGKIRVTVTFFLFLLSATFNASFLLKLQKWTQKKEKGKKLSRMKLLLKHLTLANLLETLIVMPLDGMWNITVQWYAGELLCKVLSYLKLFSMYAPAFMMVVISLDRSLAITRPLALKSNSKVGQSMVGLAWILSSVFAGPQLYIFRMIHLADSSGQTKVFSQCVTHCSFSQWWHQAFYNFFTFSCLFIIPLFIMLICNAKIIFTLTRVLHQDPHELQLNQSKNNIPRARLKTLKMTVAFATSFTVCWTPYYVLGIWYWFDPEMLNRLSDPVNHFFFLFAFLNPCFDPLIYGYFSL
Procedure, shortened: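 Stable human GnRHR HEK293 line. 18 h plating, then calcium dye for 1 h at 37 C. Agonist-mode compound addition from DMSO stocks; fluorescence monitored 3 min.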

[3] = molecular target: KiSS-1 receptor (Homo sapiens) (UniProt Q969F8); assay: Human kisspeptin (KISS1R) small molecule agonists, calcium flux assay in KISS1R-HEK293 cells (AID 1920064; active = well fitted curve in the direction sought with a large enough effect in the repeat runs; an effect the other way counts as inactive or inconclusive)
Sequence of KiSS-1 receptor (Homo sapiens) (Q969F8 whole entry, looked up): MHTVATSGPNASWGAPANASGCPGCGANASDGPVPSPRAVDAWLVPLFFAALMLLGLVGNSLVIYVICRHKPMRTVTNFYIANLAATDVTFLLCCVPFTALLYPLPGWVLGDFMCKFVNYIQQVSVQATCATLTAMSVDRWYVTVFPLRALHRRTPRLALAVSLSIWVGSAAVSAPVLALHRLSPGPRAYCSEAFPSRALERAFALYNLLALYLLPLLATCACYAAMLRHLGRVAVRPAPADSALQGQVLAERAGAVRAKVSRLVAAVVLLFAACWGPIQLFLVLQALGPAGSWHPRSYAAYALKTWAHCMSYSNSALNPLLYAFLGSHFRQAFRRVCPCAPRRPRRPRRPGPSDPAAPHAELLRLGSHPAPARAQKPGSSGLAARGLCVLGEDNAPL
Procedure, shortened: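 After overnight (18 h) culture at 37 C/5% CO2, human KISS1R-HEK293 cells received calcium dye for 1 h, then test compound; emission at 540 nm (excitation 480 nm) was tracked for 3 min.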

[4] = G protein-coupled receptor (GPCR) small molecule agonists, calcium flux assay: HEK293 wild type cell line counter screen (AID 1920065)
Procedure, shortened: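 Following 18 h incubation at 37 C/5% CO2, plates got calcium dye for 1 h; compounds, ATP or DMSO were then pinned in and fluorescence followed kinetically (480/540 nm).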

[5] = p53 small molecule agonists, cell-based qHTS assay with human liver microsomes (AID 1963577)
Procedure, shortened: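 p53RE-bla reporter cells were pre-incubated 5 h at 37 C, then treated with compounds plus human liver microsomes (0.5 mg/mL final) and NADPH (0.5 mg/mL final) for 16 h at 37 C. Beta-lactamase activity was read by LiveBLAzer fluorescence after 2 h at room temperature.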

[6] = p53 small molecule agonists, cell-based qHTS assay with rat liver microsomes (AID 1963578)
Procedure, shortened: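 p53RE-bla cells were exposed to compounds together with rat liver microsomes (0.5 mg/mL final) and NADPH (0.5 mg/mL final) for 16 h at 37 C, then read by LiveBLAzer beta-lactamase fluorescence after 2 h at room temperature.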

[7] = p53 small molecule agonists, cell-based qHTS assay with rat liver microsomes: qHTS cell viability counter screen (AID 1963580); also: nearly all actives have a fitted effect of over 45% in size
Procedure, shortened: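 Rat liver microsome (0.5 mg/mL final) and NADPH (0.5 mg/mL final) co-incubation with compounds for 16 h at 37 C on HCT-116 p53RE-bla cells; cytotoxicity taken from intracellular ATP luminescence.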

[8] = p53 small molecule agonists, cell-based qHTS assay: qHTS cell viability counter screen (AID 1963581); also: nearly all actives have a fitted effect of over 45% in size
Procedure, shortened: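 qHTS counter screen: 16 h compound exposure at 37 C of p53RE-bla HCT-116 cells (4,000 per well, seeded 5 h prior), cell viability by ATP luminescence.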

[9] = p53 small molecule agonists, cell-based qHTS assay (AID 1963582; active = well fitted activation curve with a large enough effect in the signal ratio in the repeat runs, not every such curve was filed as active; the % refers to the signal ratio)
Procedure, shortened: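 Measured: fluorescence from cleaved LiveBLAzer substrate. System: p53RE-bla cells, 16 h compound treatment at 37 C, 2 h substrate step at room temperature.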

[10] = molecular target: 5-hydroxytryptamine receptor 2A (Homo sapiens) (UniProt P28223); assay: 5-hydroxytryptamine receptor 2A (HTR2A) small molecule antagonists, cell-based qHTS assay (AID 1963586); also: nearly all actives have a fitted effect of over 45% in size
Sequence of 5-hydroxytryptamine receptor 2A (Homo sapiens) (P28223 whole entry, looked up): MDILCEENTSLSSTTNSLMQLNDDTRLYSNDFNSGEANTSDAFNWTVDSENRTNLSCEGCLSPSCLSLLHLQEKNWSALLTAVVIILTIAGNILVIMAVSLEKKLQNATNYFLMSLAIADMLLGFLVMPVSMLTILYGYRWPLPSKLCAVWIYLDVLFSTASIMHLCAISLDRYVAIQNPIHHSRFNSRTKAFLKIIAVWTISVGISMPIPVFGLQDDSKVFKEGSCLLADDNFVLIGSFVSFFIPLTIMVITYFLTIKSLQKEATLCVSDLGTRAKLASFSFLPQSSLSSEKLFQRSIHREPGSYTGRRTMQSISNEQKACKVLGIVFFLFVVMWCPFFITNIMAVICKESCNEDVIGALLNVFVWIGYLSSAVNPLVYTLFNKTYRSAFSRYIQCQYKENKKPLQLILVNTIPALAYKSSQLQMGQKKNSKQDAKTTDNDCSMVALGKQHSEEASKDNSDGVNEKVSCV
Procedure, shortened: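 CHO cells stably expressing human HTR2A were plated for 18 h at 37 C, then loaded with calcium dye for 1 h. Compounds were preincubated 5 min at room temperature before DOI (4 nM solution) was added. Kinetic fluorescence was read for 3 min.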

[11] = molecular target: 5-hydroxytryptamine receptor 2A (Homo sapiens) (UniProt P28223); assay: 5-hydroxytryptamine receptor 2A (HTR2A) small molecule agonists, cell-based qHTS assay (AID 1963587); also: nearly all actives have a fitted effect of over 30% in size
Procedure, shortened: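 Kinetic calcium-flux fluorescence (2 min, 1 sec intervals) after compound addition in agonist mode. HTR2A-CHO cells were cultured 18 h, then dye-loaded 1 h at 37 C.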

[12] = molecular target: Muscarinic acetylcholine receptor M1 (Homo sapiens) (UniProt P11229); assay: Cholinergic receptor muscarinic 1 (CHRM1) small molecule antagonists, cell-based qHTS assay (AID 1963588); also: nearly all actives have a fitted effect of over 40% in size
Sequence of Muscarinic acetylcholine receptor M1 (Homo sapiens) (P11229 whole entry, looked up): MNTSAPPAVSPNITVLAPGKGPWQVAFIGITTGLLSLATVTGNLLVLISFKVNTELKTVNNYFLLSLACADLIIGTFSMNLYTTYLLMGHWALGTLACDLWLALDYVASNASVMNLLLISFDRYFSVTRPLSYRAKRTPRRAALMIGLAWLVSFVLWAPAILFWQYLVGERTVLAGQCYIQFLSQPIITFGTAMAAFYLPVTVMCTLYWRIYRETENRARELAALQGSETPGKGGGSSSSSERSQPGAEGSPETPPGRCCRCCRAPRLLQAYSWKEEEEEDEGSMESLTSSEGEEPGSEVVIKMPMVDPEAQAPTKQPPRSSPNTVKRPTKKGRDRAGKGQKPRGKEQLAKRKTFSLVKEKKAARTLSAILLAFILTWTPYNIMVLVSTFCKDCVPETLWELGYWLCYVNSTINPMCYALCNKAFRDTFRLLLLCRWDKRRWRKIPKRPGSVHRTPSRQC
Procedure, shortened: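 Compounds were tested at 15 concentrations in three independent runs. Dye-loaded CHRM1-CHO cells were exposed 5 min at room temperature before stimulation by acetylcholine added at 50nM. Intracellular calcium was read kinetically on FDSS for 3 min.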

[13] = molecular target: Muscarinic acetylcholine receptor M1 (Homo sapiens) (UniProt P11229); assay: Cholinergic receptor muscarinic 1 (CHRM1) small molecule agonists, cell-based qHTS assay (AID 1963589); also: nearly all actives have a fitted effect of over 35% in size
Procedure, shortened: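 Kinetic fluorescence (1 s intervals) of calcium-sensitive dye in human M1 CHO cells after compound addition; cells pre-incubated 18 h at 37 C/5% CO2 and dye-loaded 1 h.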

[14] = cAMP Responsive Elements (CRE) small molecule agonists, cell-based qHTS assay (AID 1963590)
Procedure, shortened: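 Test agents in DMSO were incubated 3 h at 37 C/5% CO2 with CRE-bla HEK 293T cells seeded 18 h earlier; LiveBLAzer B/G FRET substrate was added and read after 2 h at room temperature.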

[15] = cAMP Responsive Elements (CRE) small molecule antagonists, cell-based qHTS assay (AID 1963591; active = well fitted inhibition curve with a large enough effect in the signal ratio in the repeat runs, not every such curve was filed as active; the % refers to the signal ratio)
Procedure, shortened: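 Reporter line CRE-bla HEK 293T in dialyzed-FBS DMEM; cells preincubated 18 h, treated 3 h with compound plus NKH477 (0.25 uM final); LiveBLAzer FRET, 2 h RT.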

[16] = molecular target: Beta-2 adrenergic receptor (Homo sapiens) (UniProt P07550); assay: Adrenergic beta2 receptor (ADRB2) small molecule antagonists, cell-based qHTS assay (AID 1963592); also: series mostly up to about 92 µM; nearly all actives have a fitted effect of over 50% in size
Sequence of Beta-2 adrenergic receptor (Homo sapiens) (P07550 whole entry, looked up): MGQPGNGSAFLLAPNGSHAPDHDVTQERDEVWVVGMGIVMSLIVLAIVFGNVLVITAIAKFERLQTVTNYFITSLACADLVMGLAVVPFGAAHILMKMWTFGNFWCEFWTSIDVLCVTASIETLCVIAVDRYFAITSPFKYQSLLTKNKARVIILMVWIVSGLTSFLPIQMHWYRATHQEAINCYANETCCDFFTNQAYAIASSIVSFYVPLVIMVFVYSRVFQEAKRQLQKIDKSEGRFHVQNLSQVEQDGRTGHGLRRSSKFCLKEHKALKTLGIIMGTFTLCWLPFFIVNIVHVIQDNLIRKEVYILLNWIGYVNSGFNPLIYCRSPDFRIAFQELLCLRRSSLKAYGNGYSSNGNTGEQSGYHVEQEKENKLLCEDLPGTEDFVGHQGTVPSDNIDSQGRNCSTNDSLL
Procedure, shortened: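 Assay format: CHO-ADRB2 cells, 18-20hr seeding at 37C/5% CO2, then compound plus 1nM isoproterenol agonist mix for 0.5hr RT. Homogeneous time-resolved fluorescence cAMP detection after 1hr, expressed as 665/615 nm ratio.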

[17] = molecular target: Beta-2 adrenergic receptor (Homo sapiens) (UniProt P07550); assay: Adrenergic beta2 receptor (ADRB2) small molecule agonists, cell-based qHTS assay (AID 1963593);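 also: CHO cells stably overexpressing human ADRB2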
Procedure, shortened: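 CHO cells stably over-expressing ADRB2 were plated overnight at 37C, then dosed with compounds plus a stimulation mix containing 100uM IBMX and 25uM Ro-20-1724 for 0.5hr at room temperature. cAMP was measured by HTRF competition, 1hr.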

[18] = molecular target: D(2) dopamine receptor (Homo sapiens) (UniProt P14416); assay: Dopamine D2 receptor (DRD2) small molecule agonists, cell-based qHTS assay (AID 1963594); also: nearly all actives have a fitted effect of over 35% in size
Sequence of D(2) dopamine receptor (Homo sapiens) (P14416 whole entry, looked up): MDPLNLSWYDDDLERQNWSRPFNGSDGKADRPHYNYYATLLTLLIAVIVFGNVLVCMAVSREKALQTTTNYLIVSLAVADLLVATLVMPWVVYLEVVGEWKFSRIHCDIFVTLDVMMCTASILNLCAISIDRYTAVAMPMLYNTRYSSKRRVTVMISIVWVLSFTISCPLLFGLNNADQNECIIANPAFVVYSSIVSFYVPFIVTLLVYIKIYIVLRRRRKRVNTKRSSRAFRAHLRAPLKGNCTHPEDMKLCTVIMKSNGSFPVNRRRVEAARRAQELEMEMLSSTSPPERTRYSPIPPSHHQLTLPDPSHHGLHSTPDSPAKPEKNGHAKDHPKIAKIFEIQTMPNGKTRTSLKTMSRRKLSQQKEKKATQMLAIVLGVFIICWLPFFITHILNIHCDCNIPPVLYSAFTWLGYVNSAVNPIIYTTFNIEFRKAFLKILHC
Procedure, shortened: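 cAMP accumulation in DRD2-HEK293 cells measured by HTRF after 1 h detection; compounds added 10 min before NKH477 (200nM […]) forskolin-analogue stimulation, 30 min at room temperature, with Ro20-1724 present at 0.1 mM final.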

[19] = molecular target: D(2) dopamine receptor (Homo sapiens) (UniProt P14416); assay: Dopamine D2 receptor (DRD2) small molecule antagonists, cell-based qHTS assay (AID 1963595; active = well fitted inhibition curve with a large enough effect in the signal ratio in the repeat runs, with a control signal flat; the % refers to the signal ratio)
Procedure, shortened: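 Readout: HTRF cAMP, cAMP-d2 competing with cellular cAMP for anti-cAMP cryptate, read after 1 h. Cells: DRD2-HEK293. Conditions: 0.1 mM Ro20-1724, 12 nM quinpirole, 200 nM NKH477, 30 min RT.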

[20] = p53 small molecule agonists, cell-based qHTS assay with human liver microsomes: qHTS cell viability counter screen (AID 1963579); also: nearly all actives have a fitted effect of over 45% in size
Procedure, shortened: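 p53RE-bla cells (4,000/well) were pre-incubated 5 h at 37 C, then given compounds in DMSO plus human liver microsomes (0.5 mg/mL final) and NADPH (0.5 mg/mL final) for 16 h at 37 C. Viability was read by CellTiter-Glo luminescence.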

Measured: Potency

c1ccsc1
not listed: [20]
inactive: all other assays above

C[C@@H]1CCC[C@H](C)N1
not listed: [5] | [17]
inactive: all other assays above

C/C=C/CO
not listed: [5] | [6] | [17]
inactive: all other assays above

O=P(O)(O)O
not listed: [5] | [6] | [9] | [16]
inactive: all other assays above

c1ccc2c(c1)-c1cccc3c1c-2cc1ccccc13
not listed: [5] | [6] | [9] | [15] | [17]
inactive: all other assays above

CCOC(C)(C)C
not listed: [7] | [10]
inactive: all other assays above

CCC(=O)O[C@@H]1C[C@H]2CC[C@]1(C)C2(C)C
not listed: [7] | [8] | [13] | [16] | [17]
inactive: all other assays above

CCCSc1ccc2nc(NC(=O)OC)[nH]c2c1
not listed: [6] | [8] | [9] | [10] | [11] | [12] | [13] | [14]
inactive: all other assays above

Cc1cc(CCC(=O)OCCOCCOCCOC(=O)CCc2cc(C)c(O)c(C(C)(C)C)c2)cc(C(C)(C)C)c1O
not listed: [17] | [20]
inactive: all other assays above

CCCCCCCCCCCCCCCC(=O)NCCO
not listed: [6] | [11] | [19] | [20]
inactive: all other assays above

CCCCCC/C(C=O)=C\c1ccccc1
not listed: [5] | [6] | [9]
inactive: all other assays above

CCN(Cc1cccc(S(=O)(=O)O)c1)c1ccccc1
not listed: [5] | [14] | [17] | [19]
inactive: all other assays above

Cn1c(=O)c2c(ncn2C)n(C)c1=O
not listed: [6] | [10] | [11] | [12] | [13] | [17]
inactive: all other assays above

O=C(O)c1ccccc1C(c1ccc(O)cc1)c1ccc(O)cc1
not listed: [5] | [6] | [9] | [10] | [17]
inactive: all other assays above

Reference: PubChem BioAssay (Tox21)
